Reference: PubChem BioAssay (EPA / NIEHS)
The source holds several records for some structures; these can differ, active in one and inactive in another. Active and inactive are the calls of the source. How the source made its calls: active means hit-call score of the fitted dose curve at least 0.9, where 1 is the maximum; inactive means score below 0.9.

Assays:
[1] = read-out: Interleukin-1 alpha (IL1a), IL1A (gene 3552); experiment: BSK_KF3CT_IL1a: BioMAP Diversity Plus: KF3CT Assay for Interleukin-1 alpha (IL1a) Biomarker Activity (AID 2283070); details: primary human keratinocytes with fibroblasts; actives raise or lower the signal
Summary of the method: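 Human keratinocyte plus foreskin fibroblast primary co-culture, sampled 24 h after chemical dosing. IL-1a measured by ELISA; responses fitted bidirectionally against DMSO baseline (negative control), so gain or loss of signal both count.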

[2] = read-out: TIMP metallopeptidase inhibitor 2 (TIMP2), TIMP2 (gene 7077); experiment: BSK_KF3CT_TIMP2: BioMAP Diversity Plus: KF3CT Assay for TIMP metallopeptidase inhibitor 2 (TIMP2) Biomarker Activity (AID 2283071); details: primary human keratinocytes with fibroblasts; actives raise or lower the signal
Summary of the method: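 Human primary keratinocyte/foreskin fibroblast co-culture dosed with chemical and sampled at 24 h. TIMP-2 levels quantified by ELISA; bidirectional fitting against DMSO negative control as baseline.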

[3] = read-out: Transforming growth factor beta 1 (TGFb1), TGFB1 (gene 7040); experiment: BSK_KF3CT_TGFb1: BioMAP Diversity Plus: KF3CT Assay for Transforming growth factor beta 1 (TGFb1) Biomarker Activity (AID 2283072); details: primary human keratinocytes with fibroblasts; actives raise or lower the signal
Summary of the method: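 Human keratinocyte plus foreskin fibroblast primary co-culture, dosed with chemical for 24 h. TGF-b1 quantified by ELISA. Activity fitted bidirectionally against DMSO negative control as baseline.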

[4] = read-out: C-C motif chemokine 2 (Homo sapiens) (UniProt P13500); experiment: BSK_KF3CT_MCP1: BioMAP Diversity Plus: KF3CT Assay for Monocyte Chemoattractant Protein 1 (MCP1/CCL2) Biomarker Activity (AID 2283073); details: primary human keratinocytes with fibroblasts; actives raise or lower the signal
Summary of the method: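 Keratinocytes and foreskin fibroblasts were co-cultured, dosed with chemical, and sampled 24 h later. MCP-1 was quantified by ELISA, and the endpoint was analyzed with bidirectional fitting using DMSO as negative control.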

[5] = read-out: Matrix Metallopeptidase 9 (MMP9), MMP9 (gene 4318); experiment: BSK_KF3CT_MMP9: BioMAP Diversity Plus: KF3CT Assay for Matrix Metallopeptidase 9 (MMP9) Biomarker Activity (AID 2283074); details: primary human keratinocytes with fibroblasts; actives raise or lower the signal;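 on AC50: MMP9 protein level quantified by ELISA in the co-culture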
Summary of the method: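 Keratinocyte plus foreskin fibroblast human primary skin co-culture was dosed with chemical and MMP-9 was quantified by ELISA 24 h later. Bidirectional curve fitting used DMSO as negative control and activity baseline.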

[6] = read-out: urokinase plasminogen activator (uPA), PLAU (gene 5328); experiment: BSK_KF3CT_uPA: BioMAP Diversity Plus: KF3CT Assay for urokinase plasminogen activator (uPA) Biomarker Activity (AID 2283075); details: primary human keratinocytes with fibroblasts; actives raise or lower the signal
Summary of the method: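 Human keratinocyte plus foreskin fibroblast primary co-culture exposed to chemical for 24 h. uPA levels were quantified by ELISA, and activity was fitted bidirectionally against a DMSO negative-control baseline.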

[7] = read-out: CD40, CD40 (gene 958); experiment: BSK_LPS_CD40: BioMAP Diversity Plus: LPS Assay for CD40 Biomarker Activity (AID 2283076); details: primary human HUVEC with PBMC; actives raise or lower the signal
Summary of the method: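 CD40 signal, measured by ELISA, is fitted in both directions relative to DMSO vehicle. The system is an LPS-driven human vascular primary co-culture of endothelial cells and PBMC, sampled 24 h after compound addition.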

[8] = read-out: Interleukin-8 (IL8), CXCL8 (gene 3576); experiment: BSK_LPS_IL8: BioMAP Diversity Plus: LPS Assay for Interleukin-8 (IL8) Biomarker Activity (AID 2283078); details: primary human HUVEC with PBMC; actives raise or lower the signal
Summary of the method: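 Endothelial cells and PBMC from human donors are co-cultured, treated with chemicals and LPS, then assayed for IL-8 by ELISA after 24 h. Parallel SRB staining (0.1% SRB after 10% TCA fixation, 560 nm) flags cytotoxicity.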

[9] = BSK_LPS_SRB: Viability Assessment in the BioMAP Diversity Plus: LPS Assay (AID 2283079); details: primary human HUVEC with PBMC;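 further: total protein by sulforhodamine B absorbance as a cytotoxicity measure; measured one day after compound addition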
Summary of the method: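 Overt cytotoxicity was gauged by sulforhodamine B total-protein staining in a primary human vascular endothelial and mononuclear cell co-culture 24 h post-dosing. Activity was fitted in both directions relative to DMSO.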

[10] = read-out: E-selectin (Homo sapiens) (UniProt P16581); experiment: BSK_LPS_Eselectin: BioMAP Diversity Plus: LPS Assay for Eselectin Biomarker Activity (AID 2283077); details: primary human HUVEC with PBMC; actives raise or lower the signal
Summary of the method: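 Signal of E-selectin, detected by ELISA, served as the endpoint; cells were umbilical vein endothelium with PBMC, read 24 h after treatment. DMSO defined baseline, and both increases and decreases were fitted.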

Measured: AC50

Sequence of E-selectin (Homo sapiens) (P16581 whole entry, looked up): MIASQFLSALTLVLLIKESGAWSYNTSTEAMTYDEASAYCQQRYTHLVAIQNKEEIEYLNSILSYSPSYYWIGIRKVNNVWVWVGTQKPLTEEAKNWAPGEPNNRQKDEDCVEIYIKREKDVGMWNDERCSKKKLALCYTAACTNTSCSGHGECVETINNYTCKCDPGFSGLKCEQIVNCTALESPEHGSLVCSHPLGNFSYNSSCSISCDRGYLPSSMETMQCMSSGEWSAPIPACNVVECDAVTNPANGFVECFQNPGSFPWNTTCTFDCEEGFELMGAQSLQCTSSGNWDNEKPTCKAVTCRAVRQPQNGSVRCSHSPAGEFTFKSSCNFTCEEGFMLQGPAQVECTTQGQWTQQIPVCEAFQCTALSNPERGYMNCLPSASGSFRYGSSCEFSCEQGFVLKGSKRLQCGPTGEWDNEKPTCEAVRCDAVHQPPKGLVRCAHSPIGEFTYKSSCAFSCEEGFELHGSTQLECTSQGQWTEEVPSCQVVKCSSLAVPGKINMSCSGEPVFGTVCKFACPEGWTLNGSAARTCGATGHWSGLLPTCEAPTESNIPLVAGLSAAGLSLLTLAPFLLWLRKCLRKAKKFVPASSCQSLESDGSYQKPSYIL

O=C(O)c1nc(Cl)ccc1Cl
active: [1] 0.148 µM
inactive: [1] | [2] | [3] | [4] | [5] | [6] | [7] | [8] | [9]

COc1ccc(C(c2ccc(OC)cc2)C(Cl)(Cl)Cl)cc1
inactive: [2] | [3] | [4] | [6]
active: [1] 7.74 µM | [5] 12.7 µM | [7] 23.3 µM | [10] 27.5 µM | [8] 25 µM | [9] 20 µM

COC(=O)N(OC)c1ccccc1COc1ccn(-c2ccc(Cl)cc2)n1
active: [1] 3.97 µM | [4] 2.56 µM | [5] 3.97 µM | [10] 6.89 µM | [8] 3.97 µM | [9] 10.1 µM
inactive: [2] | [3] | [6]

CC1=C(C(=O)Nc2ccccc2)SCCO1
not listed: [10]
inactive: all other assays above

CNC(=O)ON=CC(C)(C)SC
active: [1] 1.34 µM
not listed: [7]
inactive: all other assays above

COC(=O)c1ccccc1C(=O)OC
not listed: [7]
inactive: all other assays above

COC(=O)C=C(C)OP(=O)(OC)OC
not listed: [7]
inactive: all other assays above

CC(C)Oc1cc(-n2nc(C(C)(C)C)oc2=O)c(Cl)cc1Cl
inactive: [2] | [3] | [4] | [6]
active: [1] 13.9 µM | [5] 28.8 µM | [10] 31.3 µM | [8] 31.5 µM | [9] 29.3 µM

CCOC(=O)C(Cl)Cc1cc(-n2nc(C)n(C(F)F)c2=O)c(F)cc1Cl (stereo not given)
not listed: [7]
inactive: all other assays above

CCCN(CCC)c1c([N+](=O)[O-])cc(S(N)(=O)=O)cc1[N+](=O)[O-]
active: [2] 34.6 µM | [3] 34.4 µM | [5] 32.8 µM | [7] 33.6 µM [middle of 4 runs] | [8] 33.1 µM [middle of 4 runs] | [9] 31.8 µM [middle of 4 runs]
inactive: [1] | [2] | [3] | [5] | [6]

CCCCOC(=O)c1ccccc1C(=O)OCCCC
active: [8] 25.3 µM | [9] 9.66 µM
inactive: [1] | [2] | [3] | [4] | [5] | [6] | [8] | [9]

CCCCC(CC)COC(=O)c1ccccc1C(=O)OCC(CC)CCCC (stereo not given)
active: [8] 3.22 µM | [9] 4.97 µM
not listed: [7] | [10]
inactive: all other assays above

CC1COC(Cn2cncn2)(c2ccc(Oc3ccc(Cl)cc3)cc2Cl)O1 (stereo not given)
active: [1] 38 µM | [2] 26.7 µM | [3] 34.5 µM | [4] 34.4 µM | [5] 31.1 µM | [6] 33.9 µM | [8] 28.6 µM | [9] 28.8 µM

CCCC1COC(Cn2cncn2)(c2ccc(Cl)cc2Cl)O1 (stereo not given)
not listed: [7] | [10]
inactive: all other assays above

CCON=C(CC)C1=C(O)CC(c2c(C)cc(C)cc2C)CC1=O (stereo not given)
not listed: [7] | [10]
inactive: all other assays above

CS/C(C)=N/OC(=O)N(C)SN(C)C(=O)O/N=C(\C)SC
active: [1] 17.8 µM | [2] 14.5 µM | [3] 13.3 µM | [4] 12.6 µM | [5] 17.1 µM | [6] 16.9 µM | [8] 30.8 µM | [9] 29.8 µM

C=CC1(C)OC(=O)N(c2cc(Cl)cc(Cl)c2)C1=O (stereo not given)
not listed: [7] | [10]
inactive: all other assays above

CCOc1cc(Oc2ccc(C(F)(F)F)cc2Cl)ccc1[N+](=O)[O-]
active: [1] 6.07 µM | [8] 11 µM | [9] 9.65 µM
not listed: [7] | [10]
inactive: all other assays above
